About 83,000 compounds went through this panel and 20% of them were active in at least one assay; those are over-represented in the sample as a whole.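 The endpoint reported here, percent growth, reads 100 for growth as untreated, 0 for no net growth and -100 for all cells dead.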 A number with no mark means an inactive call. Active and inactive are the calls of the source. How the source made its calls: active means growth percent below 10; inactive means the rest.
Key:
Assay in all cases: NCI-60 one-dose screen, 48 h (100 = growth as untreated, 0 = no growth, -100 = all killed)
Settings in all cases: 10 µM unless noted
NCI-H23 lung = tested on: NCI-H23 lung
NCI-H226 lung = tested on: NCI-H226 lung
NCI-H322M lung = tested on: NCI-H322M lung
HOP-62 NSCLC = tested on: HOP-62 NSCLC
NCI-H460 lung = tested on: NCI-H460 lung
HOP-92 NSCLC = tested on: HOP-92 NSCLC
NCI-H522 lung = tested on: NCI-H522 lung
A549/ATCC NSCLC = tested on: A549/ATCC NSCLC
786-0 renal = tested on: 786-0 renal
COLO 205 colon = tested on: COLO 205 colon
DU-145 prostate = tested on: DU-145 prostate
K-562 leukemia = tested on: K-562 leukemia
MALME-3M melanoma = tested on: MALME-3M melanoma
MDA-MB-231 breast = tested on: MDA-MB-231 breast
RXF 393 renal = tested on: RXF 393 renal
SF-268 CNS = tested on: SF-268 CNS
SF-295 CNS = tested on: SF-295 CNS
SF-539 CNS = tested on: SF-539 CNS
UACC-257 melanoma = tested on: UACC-257 melanoma
M14 melanoma = tested on: M14 melanoma

Row | Compound | growth (NCI-H23 lung) | growth (NCI-H226 lung) [%] | growth (NCI-H322M lung) [%] | growth (HOP-62 NSCLC) [%] | growth (NCI-H460 lung) [%] | growth (HOP-92 NSCLC) | growth (NCI-H522 lung) | growth (A549/ATCC NSCLC) [%] | growth (786-0 renal) [%] | growth (COLO 205 colon) | growth (DU-145 prostate) [%] | growth (K-562 leukemia) | growth (MALME-3M melanoma) | growth (MDA-MB-231 breast) | growth (RXF 393 renal) | growth (SF-268 CNS) [%] | growth (SF-295 CNS) | growth (SF-539 CNS) | growth (UACC-257 melanoma) | growth (M14 melanoma)
1 | C=C(C)[C@@H]1CC[C@]2(C)[C@H](CC=C3[C@@H]4C[C@](C)(C(=O)N5CCN(C)CC5)CC[C@]4(C)CC[C@]32C)[C@@]1(C)CCC#N | 72.5% | 69.6 | 85.1 | 63.1 | 28 | 32.7% | 79.8% | 55.3 | 71.5 | 45.2% | 88.3 | 23.4% | 77% | 85.9% | 84.9% | 72.5 | 95% | 70.2% | 51.4% | 66.6%
2 | CC(=O)N(C)c1ccc(Nc2cc(C)[nH]c3ccc4ncnc4c23)cc1 | 50.4% | 54.8 | 77 | 54.3 | 22.4 | -2.3% (active) | 22.1% | 67.2 | 55.8 | 53.3% | 46.5 | 29.5% | 82.4% | 87.7% | 41.7% | 55 | 76.5% | 40.7% | 48.2% | 76.9%
3 | CCCCn1c(C)nc2cc(Nc3nc(Cl)nc4nc[nH]c34)ccc21 | 77.9% | 75 | 76.8 | 66 | 84.7 | -1.07% (active) | 78.9% | 85 | 76.4 | 89.7% | 89.6 | 90.3% | 79.8% | 75% | 81.9% | 92.4 | 74.5% | 76.3% | 100% | 86.8%
4 | CCSc1ccc([C@@H]2[C@@H](N)C(=O)N2c2cc(OC)c(OC)c(OC)c2)cc1 | 35.9% | 59.4 | 45.7 | 41.8 | 12.2 | 113% | 18.7% | 30.5 | 31.7 | -5.46% (active) | 23.7 | 7.64% (active) | 63.8% | 41% | -17% (active) | 54.6 | 10.2% | -22.6% (active) | 67.7% | -15.5% (active)
5 | Cc1n(Cc2ccc3ccccc3n2)cc[n+]1Cc1ccc2ccccc2c1 | 2.01% (active) | 12.7 | 26 | 13.3 | 10.2 | -6.1% (active) | 3.95% (active) | 33.5 | 63.3 | -38.4% (active) | 26.6 | 11.5% | -30.2% (active) | 2.1% (active) | 9.37% (active) | 20.8 | 9.7% (active) | 14.3% | -15.1% (active) | 18.2%
6 | c1ccc2c(Cc3csc4ccccc34)csc2c1 | 84.7% | 95.1 | 87.2 | 83.2 | 104 | 77.7% | 65.3% | 83 | 93.8 | 83.3% | 110 | 23.8% | 81.9% | 94.9% | 83.6% | 104 | 69.2% | 91.4% | 93.5% | 67.7%
7 | c1ccc(-c2[nH]c3ccccc3c2-c2ccccc2)cc1 | 82% | 91.4 | 82.2 | 90 | 82.5 | 8.71% (active) | 91.8% | 84.5 | 83.9 | 107% | 99.7 | 83.4% | 93.9% | 84.7% | 149% | 106 | 87.9% | 84.6% | 101% | 89.5%

From PubChem BioAssay (NCI)
